Sampled rows, rich in hits. Any-hit rate of the full collection: about 3.1%.
HSF1 inh – HSF1 inhibition; NIH3T3-HGL HSE-luciferase, MG132-induced, luminescence 8 h; active compounds read low; activity change, negative = inhibition, % at 7.5 µM (by protocol); 300,000 compounds, 0.77% hits; AID 2098;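 active = more than half of replicate wells show activity change below -50%, luminescence cut by over half; inconclusive = some wells, but at most half, below -50%; inactive = no replicate well below -50%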;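 note: luciferase reports HSF-1 transcriptional activity via heat shock element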
HIF act – HIF pathway transcriptional activation; activation, % at 7.5 µM (by protocol); U2OS HRE-luciferase reporter, luminescence; normalized: DMSO 0%, desferrioxamine 100%; 300,000 compounds, 0.32% hits; AID 1910;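 active = mean activation of at least 10% of the iron chelator positive control signal, with at least half of replicates also reaching 10%; inconclusive = mean and replicate majority disagree about reaching 10%; inactive = mean and most replicates under 10%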
HSF1 activator – increases HSF-1 driven luciferase reporter signal. NIH3T3-HGL HSF-1 luciferase reporter, MG132, 8 h; 100% = twice DMSO control signal. activation, % at 9 µM. 300,000 compounds, 1.7% hits;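 active = mean replicate activation of at least 50% with a set share of replicates each reaching 50%; inconclusive = only one of those two conditions met; inactive = mean below 50% and too few replicates reaching it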
ARNT-TACC3 inh – ARNT/TACC3 interaction disruption; Q9Y6A5; AlphaScreen His-ARNT PAS-B/GST-TACC3 binding, luminescence; TACC3 fragment carries E629A point mutation; inhibition, % at 9.99 µM; 390,000 compounds, 0.66% hits;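 active = mean inhibition of replicates at least 50% and at least half of replicates each reaching 50%; inconclusive = half or more replicates reach 50% but mean below 50%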
HSP90 inh – inhibitors of HSP90 luciferase refolding in rabbit reticulocyte lysate; 290,000 compounds, 0.91% hits; inhibition, % at 5.6 µM; luciferase refolding luminescence, 3 h; AID 1789;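 active = inhibition above the screen-wide mean plus 3 SD, computed separately per campaign, cut at about 16% in these data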;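 note: inhibitors lower the luminescence because luciferase stays unfolded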
Each line names hits and unclear results; the compound was inactive in the other large screens.

Cc1ccc(C(=O)O/N=C(\N)Cc2cccc3ccccc23)cc1	HSF1 activator 63.5 (no result: ARNT-TACC3 inh)
CC(C)c1ccc(S(=O)(=O)/N=C2\C=C(NS(=O)(=O)c3ccccc3)C(=O)c3ccccc32)cc1	ARNT-TACC3 inh 47
C/C(=N\OC(=O)c1ccc(F)cc1)c1ccc(F)c(F)c1	HSF1 activator 53.7 (no result: ARNT-TACC3 inh)
CCn1c(C)c(C2=CCN(S(=O)(=O)c3ccc(C)cc3)CC2)c2ccccc21	none
CN(C)CCCNC(=O)C[C@H]1CC[C@@H](NC(=O)Cc2cccnc2)[C@H](CO)O1	none (no result: HSF1 inh, HIF act, HSF1 activator, HSP90 inh)
O=[N+]([O-])c1ccc(F)cc1OCc1nc(-c2cccs2)no1	HSF1 activator 66
CN(C)CC(=O)N[C@@H]1CC[C@H](CCNC(=O)C2CCCC2)O[C@H]1CO	none (no result: HSF1 inh, HIF act, HSF1 activator, HSP90 inh)
Cc1ccc(S(=O)(=O)N[C@H]2CC[C@H](CCNC(=O)Cc3ccccn3)O[C@@H]2CO)cc1	none (no result: HSF1 inh, HIF act, HSF1 activator, HSP90 inh)
COc1ccccc1N(CC(=O)NC1CCCCC1)S(C)(=O)=O	HIF act 94
S=C(NCc1ccco1)N/N=C/c1ccc(Cl)cc1	HSF1 activator 94.6
CO[C@H]1CN(C)C(=O)c2cc(NC(=O)Nc3ccc(C(F)(F)F)cc3)ccc2OC[C@H](C)NC[C@@H]1C	none (no result: HSF1 inh, HIF act, HSF1 activator, HSP90 inh)
CC(C)(C)c1ccc(/C=N/NC(=S)NCc2ccccc2)cc1	none
COC(=O)Cc1[nH]n(-c2nc3ccccc3s2)c(=O)c1C(C)=Nc1ccc(Cl)cc1	HSF1 inh -68
CNC(=O)C[C@H]1CC[C@@H]2[C@@H](COc3ccc(NC(=O)c4ccc5c(c4)OCO5)cc3C(=O)N2C)O1	none (no result: HSF1 inh, HIF act, HSF1 activator, HSP90 inh)
Cc1cccc(NC(=S)N=Nc2c(O)[nH]c3ccccc23)c1	HSF1 activator 90
Cc1nccn1Cc1cccc2ccccc12	HSF1 inh -53
COC(=O)Nc1ccc(S(=O)(=O)Nc2cccc3ccccc23)cc1	HSF1 activator 68
COc1cccc(COC(=O)c2ccc3c(c2)NC(=O)C(C)S3)c1OC (stereo not given)	HSF1 inh -77.5 (no result: HSP90 inh)
O=C(N/N=C/c1cc(Cl)ccc1O)c1ccncc1	HIF act 26.5, ARNT-TACC3 inh 69.4
C[C@@H]1CCCCO[C@@H](CN(C)C(=O)CCC(F)(F)F)[C@H](C)CN([C@@H](C)CO)C(=O)c2cc(NS(=O)(=O)c3ccc(Cl)cc3)ccc2O1	none (no result: HSF1 inh, HIF act, HSF1 activator, HSP90 inh)
COc1ccc(NC(=O)c2cc(C)n(Cc3cccs3)c2C)cc1	HSF1 activator 67.6
O=C(CN1C(=O)/C(=C\c2ccccc2Cl)Sc2ccccc21)NCCCN1CCOCC1	none (no result: ARNT-TACC3 inh)
Nc1nc2ccccc2n1/N=C/c1ccc([N+](=O)[O-])s1	HSF1 activator 99
O=C(NC(=S)Nc1ncccn1)c1ccc(Cl)cc1Cl	HSF1 activator 64.3
O=C(C[C@@H]1CC[C@H](NC(=O)CCN2CCCCC2)[C@@H](CO)O1)Nc1ccc(-c2ccccc2)cc1	none (no result: HSF1 inh, HIF act, HSF1 activator, HSP90 inh)
COCC(=O)Nc1ccc2c(c1)C(=O)N(C)[C@H]1CC[C@H](CC(=O)NC3CCCC3)O[C@@H]1CO2	none (no result: HSF1 inh, HIF act, HSF1 activator, HSP90 inh)
S=C(N/N=C/c1ccc2ncccc2c1)Nc1cccnc1	HSF1 inh -65
Cc1cc(N(C)N)nc(NC(=O)NS(=O)(=O)c2ccccc2Cl)n1	ARNT-TACC3 inh 59
CCOC(=O)c1ccc2nc(NC(=O)c3ccco3)sc2c1	HSF1 activator 69.4
CCCNC(=O)N1C[C@@H](C)[C@@H](OC)CN(C)C(=O)c2cc(NS(C)(=O)=O)ccc2OC[C@H]1C	none (no result: HSF1 inh, HIF act, HSF1 activator, HSP90 inh)
Clc1ccc(-n2nnnc2Sc2ncnc3sccc23)cc1	HSF1 activator 129
CC(C)COc1ccc(C(=O)Nc2ccc([N+](=O)[O-])cc2)cc1	HIF act 15
C[C@H](CO)N1C[C@H](C)[C@H](CN(C)C(=O)C2CC2)Oc2cc(-c3ccccc3F)ccc2S1(=O)=O	none (no result: HSF1 inh, HIF act, HSF1 activator, HSP90 inh)
COC(=O)Nc1ccc(S(=O)(=O)N(C)C)cc1	HIF act 29
CS(=O)(=O)c1ncc(Cl)c(C(=O)Nc2ccc(N3CCOCC3)cc2)n1	HSF1 activator 100
Cc1cccc(C(=O)Nc2cccc(C(=O)N/N=C/c3ccccn3)c2)c1	ARNT-TACC3 inh 71
O=C1CCCN1CCCN=c1c([N+](=O)[O-])nn(-c2ccc(Cl)cc2)n1O	HSF1 activator 62
CN1c2ccc(C#Cc3cccnc3)cc2[C@@H]2[C@@H](CCN2S(=O)(=O)c2cccc(F)c2)[C@@H]1CO	none (no result: HSF1 inh, HIF act, HSF1 activator, HSP90 inh)
C[C@@H]1CN([C@H](C)CO)S(=O)(=O)c2ccc(-c3cccnc3)cc2O[C@@H]1CN(C)C(=O)C1CCC1	none (no result: HSF1 inh, HIF act, HSF1 activator, HSP90 inh)
CCN(CC)c1ccc(/C=N/Nc2nc3ccccc3[nH]2)cc1	HSF1 activator 431
CN(C)C(=O)c1ccc(-c2ccc([C@H]3[C@@H](CO)N4CCCCN(C(=O)C5CCCC5)C[C@H]34)cc2)cc1	none (no result: HSF1 inh, HIF act, HSF1 activator, HSP90 inh)
Cc1nc2ccccn2c1C(=O)NN=C1CCCC1	ARNT-TACC3 inh 20
Cc1nc(N2CCC(C)CC2)c2c(C)c(C(=O)Nc3ccc(C(F)(F)F)cc3)sc2n1	none
COc1ccc(S(=O)(=O)N2CCOCC2)cc1NC(=O)COC(=O)c1ccc([N+](=O)[O-])s1	ARNT-TACC3 inh 30.1 (no result: HSF1 inh, HIF act, HSF1 activator, HSP90 inh)
CCn1c(O)c(/C=C2\C=Nc3ccccc32)sc1=O	HSF1 activator 74.4
COc1ccccc1C(=O)NC(=S)N1CCc2ccccc21	none
COc1ccc(C(=O)Oc2ccc[nH]c2=O)cc1	none (no result: ARNT-TACC3 inh)
CCC(=O)Nc1cccc(NC(=S)NC(=O)c2ccc(Cl)cc2Cl)c1	none
C=C1C(=O)C2=CC1CCC(=O)C1(C)CCC(OC(C)=O)C(C)(C)C1CC2O (stereo not given)	HSF1 inh 88.5, HSF1 activator 88.5 (no result: HIF act, HSP90 inh)
CN1CCN(C(=O)C[C@@H]2C[C@H]3c4cc(NC(=O)Nc5ccccc5F)ccc4O[C@H]3[C@H](CO)O2)CC1	none (no result: HSF1 inh, HIF act, HSF1 activator, HSP90 inh)
COCC(=O)Nc1ccc2c(c1)[C@H]1C[C@@H](CC(=O)NCc3ccc(-c4ccccc4)cc3)O[C@H](CO)[C@H]1O2	none (no result: HSF1 inh, HIF act, HSF1 activator, HSP90 inh)
CN(C)c1ccc(/C=N/NC(=S)NCc2ccccc2)cc1	HSF1 activator 55.3
COC(=O)c1sc(NC(=S)NC(=O)c2ccccc2F)nc1C	none
O=C(C[C@@H]1C[C@H]2c3cc(NC(=O)Nc4ccc(C(F)(F)F)cc4)ccc3O[C@H]2[C@H](CO)O1)NCc1ccc(Cl)cc1	none (no result: HSF1 inh, HIF act, HSF1 activator, HSP90 inh)
CCOc1cccc(-c2c(C(=O)N/N=C/c3ccco3)nnn2-c2nonc2N)c1	none
CCc1ccc(NC(=O)c2noc3c2CCc2ccccc2-3)cc1	none
O=S(=O)(O)c1cc(Cl)cc(N=Nc2ccc(O)cc2O)c1O	ARNT-TACC3 inh 63 (no result: HSF1 inh, HIF act, HSF1 activator, HSP90 inh)
CCOC(=S)SCC(=O)Nc1nc(C)c(C)s1	HSF1 activator 236
COc1ccc(-c2nnc(Nc3ccc(CC(N)=O)cc3)c3ccccc23)cc1	HSF1 activator 57 (no result: ARNT-TACC3 inh)
C[C@@H]1CN([C@@H](C)CO)C(=O)c2cc(C#CCN(C)C)cnc2O[C@@H]1CN(C)C(=O)c1cccnc1	none (no result: HSF1 inh, HIF act, HSF1 activator, HSP90 inh)
Cn1c(COc2ccccc2Br)nc2ccccc21	HSF1 activator 70
COc1ccccc1NC(=O)N[C@@H]1CC[C@H](CCn2cc(-c3ccccc3OC)nn2)O[C@@H]1CO	none (no result: HSF1 inh, HIF act, HSF1 activator, HSP90 inh)
